# Laboratory results as given in the supplement of paper PMC10849652.
# About 7,900 targets were measured; listed, in parts, are those with a hit and a random draw of the rest. About 0.6% of all pairs of compound and target were hits. A number with no mark means an inactive call.
# Assays:
# Assay in all cases: log2 fold change, soluble protein after heating vs DMSO (PISA); higher = thermal stabilisation; K562 cells, 10 uM, 30 min; active = over 0.2 and 3.5 SD of the protein, either way, in both replicates (recomputed)
# bafetinib = compound: Cc1ccc(NC(=O)c2ccc(CN3CC[C@H](N(C)C)C3)c(C(F)(F)F)c2)cc1Nc1nccc(-c2cncnc2)n1 [bafetinib]
# Outline: (§1)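 K562 cells at 2×10^6 cells/mL were exposed to 10 μM compound for 30 min, then aliquots were heated for 3 min across 48°C-58°C, pooled, and extracted in PBS containing 0.5% NP-40 at 4°C. The supernatant after 21,000xg for 90 min was taken as soluble protein and measured by TMTpro 16plex LC-MS/MS with channel sums equalised. Thermal stability is reported relative to control samples, with values from duplicates. Fold changes are given on a log2 scale.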
# [1] = compound: Cc1cccc(CC(=O)N2CCc3c2ccc(-c2cn(C)c4ncnc(N)c24)c3F)n1
# Outline: as §1
# nilotinib = compound: Cc1cn(-c2cc(NC(=O)c3ccc(C)c(Nc4nccc(-c5cccnc5)n4)c3)cc(C(F)(F)F)c2)cn1 [nilotinib]
# Outline: as §1
# [2] = compound: Cc1nc(Nc2n[nH]c3c2CN(C(=O)N[C@H](CN(C)C)c2ccccc2)C3(C)C)c2sccc2n1
# Outline: as §1
# dasatinib = compound: Cc1nc(Nc2ncc(C(=O)Nc3c(C)cccc3Cl)s2)cc(N2CCN(CCO)CC2)n1 [dasatinib]
# Outline: as §1
# [3] = compound: Cc1ncc(-c2ccnc(Nc3ccc(S(C)(=O)=O)cc3)n2)n1C(C)C
# Outline: as §1
# [4] = compound: Cn1cc(-c2ccc3c(c2)CCN3C(=O)Cc2cccc(C(F)(F)F)c2)c2c(N)ncnc21
# Outline: as §1
# [5] = compound: Cn1cc(-c2ccc3nnc(C(F)(F)c4ccc5ncccc5c4)n3n2)cn1
# Outline: as §1
# tipifarnib = compound: Cn1cncc1[C@@](N)(c1ccc(Cl)cc1)c1ccc2c(c1)c(-c1cccc(Cl)c1)cc(=O)n2C [tipifarnib]
# Outline: as §1
# mubritinib = compound: FC(F)(F)c1ccc(/C=C/c2nc(COc3ccc(CCCCn4ccnn4)cc3)co2)cc1 [mubritinib]
# Outline: as §1
# [6] = compound: NC(=O)Nc1cc(-c2cccc(F)c2)sc1C(=O)N[C@H]1CCCNC1
# Outline: as §1
# [7] = compound: NC(=O)c1cnc(N[C@@H]2CCCC[C@@H]2N)nc1Nc1cccc(-n2nccn2)c1
# Outline: as §1
# [8] = compound: NC1(c2ccc(-c3nc4ccn5c(=O)[nH]nc5c4cc3-c3ccccc3)cc2)CCC1
# Outline: as §1
# [9] = compound: NCC(=O)Nc1ccc(-n2nc(C(F)(F)F)cc2-c2ccc3c(ccc4ccccc43)c2)cc1
# Outline: as §1
# entinostat = compound: Nc1ccccc1NC(=O)c1ccc(CNC(=O)OCc2cccnc2)cc1 [entinostat]
# Outline: as §1
# vorinostat = compound: O=C(CCCCCCC(=O)Nc1ccccc1)NO [vorinostat]
# Outline: as §1
# citarinostat = compound: O=C(CCCCCCNC(=O)c1cnc(N(c2ccccc2)c2ccccc2Cl)nc1)NO [citarinostat]
# Outline: as §1
# silmitasertib = compound: O=C(O)c1ccc2c(c1)nc(Nc1cccc(Cl)c1)c1ccncc12 [silmitasertib]
# Outline: as §1
# [10] = compound: O=C1NC(=O)C(c2cnc3ccccn23)=C1c1cn2c3c(cc(F)cc13)CN(C(=O)N1CCCCC1)CC2
# Outline: as §1
# [11] = compound: c1cc(OCCN2CCCCC2)cc(-c2n[nH]c3ccc(-c4nnc[nH]4)cc23)c1
# Outline: as §1
# Chain of UniProt P84103 (P84103 whole entry, looked up): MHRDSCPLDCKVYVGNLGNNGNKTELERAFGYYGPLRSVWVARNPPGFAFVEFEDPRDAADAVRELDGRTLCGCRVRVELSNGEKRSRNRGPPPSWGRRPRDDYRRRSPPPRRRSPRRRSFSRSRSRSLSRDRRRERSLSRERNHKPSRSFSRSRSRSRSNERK
# Chain of UniProt Q16385 (Q16385 whole entry, looked up): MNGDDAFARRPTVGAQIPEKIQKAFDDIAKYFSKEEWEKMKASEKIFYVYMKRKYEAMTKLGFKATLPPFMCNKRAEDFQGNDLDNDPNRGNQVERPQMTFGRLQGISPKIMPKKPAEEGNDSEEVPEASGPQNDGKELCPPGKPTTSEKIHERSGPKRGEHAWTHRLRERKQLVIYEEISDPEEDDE
# Chain of UniProt Q99805 (Q99805 whole entry, looked up): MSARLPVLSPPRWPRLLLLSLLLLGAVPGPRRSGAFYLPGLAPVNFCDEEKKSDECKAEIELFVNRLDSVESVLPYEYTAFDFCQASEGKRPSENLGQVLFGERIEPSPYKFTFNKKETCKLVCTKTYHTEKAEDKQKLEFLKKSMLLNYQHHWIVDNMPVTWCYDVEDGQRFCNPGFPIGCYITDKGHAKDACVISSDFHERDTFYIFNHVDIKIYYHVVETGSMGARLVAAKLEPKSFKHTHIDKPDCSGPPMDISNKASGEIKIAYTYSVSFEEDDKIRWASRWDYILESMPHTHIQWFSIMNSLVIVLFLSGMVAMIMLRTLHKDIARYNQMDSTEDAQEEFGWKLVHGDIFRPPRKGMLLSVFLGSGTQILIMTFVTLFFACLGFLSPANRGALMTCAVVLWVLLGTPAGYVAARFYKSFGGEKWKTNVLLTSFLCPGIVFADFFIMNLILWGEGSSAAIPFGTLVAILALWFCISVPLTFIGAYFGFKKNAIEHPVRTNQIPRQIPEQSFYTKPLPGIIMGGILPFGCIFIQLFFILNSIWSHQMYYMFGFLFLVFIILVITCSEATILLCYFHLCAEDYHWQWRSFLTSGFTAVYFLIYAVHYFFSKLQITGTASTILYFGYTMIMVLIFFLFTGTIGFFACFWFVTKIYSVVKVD
# Chain of UniProt Q8TCT7 (Q8TCT7 whole entry, looked up): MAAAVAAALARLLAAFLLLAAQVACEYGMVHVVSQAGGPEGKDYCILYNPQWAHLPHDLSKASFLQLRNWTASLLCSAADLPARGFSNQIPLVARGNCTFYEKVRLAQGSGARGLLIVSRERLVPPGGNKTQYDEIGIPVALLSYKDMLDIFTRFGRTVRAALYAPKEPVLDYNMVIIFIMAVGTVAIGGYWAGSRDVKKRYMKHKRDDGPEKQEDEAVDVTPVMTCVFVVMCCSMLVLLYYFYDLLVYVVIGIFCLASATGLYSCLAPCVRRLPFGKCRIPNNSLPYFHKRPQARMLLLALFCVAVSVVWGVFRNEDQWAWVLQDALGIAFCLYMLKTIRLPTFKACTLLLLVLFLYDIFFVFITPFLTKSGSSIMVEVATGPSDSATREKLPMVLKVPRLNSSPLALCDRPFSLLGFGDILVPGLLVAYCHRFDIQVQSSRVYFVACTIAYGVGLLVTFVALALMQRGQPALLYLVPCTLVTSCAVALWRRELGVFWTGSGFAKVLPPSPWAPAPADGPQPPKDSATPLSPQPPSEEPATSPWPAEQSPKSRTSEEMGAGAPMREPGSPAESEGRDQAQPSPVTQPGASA
# Chain of UniProt Q13043 (Q13043 whole entry, looked up): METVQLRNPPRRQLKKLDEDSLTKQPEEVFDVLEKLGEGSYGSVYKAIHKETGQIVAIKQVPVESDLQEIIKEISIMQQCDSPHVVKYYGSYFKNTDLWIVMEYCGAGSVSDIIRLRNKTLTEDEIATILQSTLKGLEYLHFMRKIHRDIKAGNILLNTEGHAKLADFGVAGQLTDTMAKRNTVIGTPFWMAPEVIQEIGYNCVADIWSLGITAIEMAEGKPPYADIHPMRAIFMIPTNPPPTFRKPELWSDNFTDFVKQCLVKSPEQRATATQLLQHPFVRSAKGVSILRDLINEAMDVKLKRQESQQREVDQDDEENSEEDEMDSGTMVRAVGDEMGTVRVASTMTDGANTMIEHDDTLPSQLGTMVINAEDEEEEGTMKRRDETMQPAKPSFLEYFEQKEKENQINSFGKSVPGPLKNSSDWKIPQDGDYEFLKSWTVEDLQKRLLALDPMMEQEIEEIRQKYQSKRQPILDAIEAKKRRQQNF
# Chain of UniProt P08240 (P08240 whole entry, looked up): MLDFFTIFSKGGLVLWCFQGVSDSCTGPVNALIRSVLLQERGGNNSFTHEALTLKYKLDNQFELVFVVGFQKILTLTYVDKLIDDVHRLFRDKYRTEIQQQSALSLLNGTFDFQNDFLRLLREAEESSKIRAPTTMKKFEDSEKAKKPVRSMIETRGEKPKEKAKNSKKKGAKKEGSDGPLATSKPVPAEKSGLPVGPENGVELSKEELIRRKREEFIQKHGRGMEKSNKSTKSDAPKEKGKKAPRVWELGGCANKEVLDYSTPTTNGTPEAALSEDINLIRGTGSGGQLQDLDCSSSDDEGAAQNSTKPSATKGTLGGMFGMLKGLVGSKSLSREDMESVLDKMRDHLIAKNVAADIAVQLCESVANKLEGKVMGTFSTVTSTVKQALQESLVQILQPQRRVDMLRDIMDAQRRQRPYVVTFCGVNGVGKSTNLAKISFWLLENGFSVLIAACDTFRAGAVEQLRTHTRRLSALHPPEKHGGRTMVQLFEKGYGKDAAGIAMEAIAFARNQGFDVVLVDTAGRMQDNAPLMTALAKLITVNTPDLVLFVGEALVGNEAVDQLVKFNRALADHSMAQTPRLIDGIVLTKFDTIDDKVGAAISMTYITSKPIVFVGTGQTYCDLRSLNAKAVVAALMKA
# Chain of UniProt Q8WU79 (Q8WU79 whole entry, looked up): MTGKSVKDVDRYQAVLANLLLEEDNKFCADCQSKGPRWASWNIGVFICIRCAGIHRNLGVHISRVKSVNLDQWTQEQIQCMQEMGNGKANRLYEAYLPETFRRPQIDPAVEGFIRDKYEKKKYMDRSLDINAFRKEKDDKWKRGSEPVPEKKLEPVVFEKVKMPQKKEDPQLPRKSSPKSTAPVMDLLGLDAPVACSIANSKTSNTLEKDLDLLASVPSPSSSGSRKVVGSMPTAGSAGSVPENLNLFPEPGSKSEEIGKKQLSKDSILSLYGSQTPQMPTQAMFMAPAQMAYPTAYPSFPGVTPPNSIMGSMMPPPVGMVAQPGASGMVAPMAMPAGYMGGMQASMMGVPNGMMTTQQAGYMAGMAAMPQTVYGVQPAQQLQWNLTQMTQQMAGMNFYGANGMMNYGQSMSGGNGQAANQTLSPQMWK
# Chain of UniProt P50225 (P50225 whole entry, looked up): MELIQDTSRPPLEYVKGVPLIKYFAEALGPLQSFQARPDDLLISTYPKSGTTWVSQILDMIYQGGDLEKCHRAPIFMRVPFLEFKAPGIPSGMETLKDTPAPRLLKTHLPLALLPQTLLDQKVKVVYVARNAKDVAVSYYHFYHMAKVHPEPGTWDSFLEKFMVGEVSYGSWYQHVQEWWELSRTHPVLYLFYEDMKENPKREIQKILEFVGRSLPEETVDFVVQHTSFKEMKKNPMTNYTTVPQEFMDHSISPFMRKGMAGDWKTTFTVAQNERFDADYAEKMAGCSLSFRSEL
# Chain of UniProt Q969G3 (Q969G3 whole entry, looked up): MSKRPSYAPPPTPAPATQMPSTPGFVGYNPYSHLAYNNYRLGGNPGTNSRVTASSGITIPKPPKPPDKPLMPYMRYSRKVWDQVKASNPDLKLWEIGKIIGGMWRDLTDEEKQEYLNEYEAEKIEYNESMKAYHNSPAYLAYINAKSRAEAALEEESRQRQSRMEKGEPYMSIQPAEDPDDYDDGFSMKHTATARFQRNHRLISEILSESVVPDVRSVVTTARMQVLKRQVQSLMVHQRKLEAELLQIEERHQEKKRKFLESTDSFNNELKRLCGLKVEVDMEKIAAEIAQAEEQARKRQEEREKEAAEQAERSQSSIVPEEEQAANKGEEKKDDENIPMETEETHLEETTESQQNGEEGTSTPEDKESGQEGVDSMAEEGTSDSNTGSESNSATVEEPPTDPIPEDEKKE
# Chain of UniProt Q92581 (Q92581 whole entry, looked up): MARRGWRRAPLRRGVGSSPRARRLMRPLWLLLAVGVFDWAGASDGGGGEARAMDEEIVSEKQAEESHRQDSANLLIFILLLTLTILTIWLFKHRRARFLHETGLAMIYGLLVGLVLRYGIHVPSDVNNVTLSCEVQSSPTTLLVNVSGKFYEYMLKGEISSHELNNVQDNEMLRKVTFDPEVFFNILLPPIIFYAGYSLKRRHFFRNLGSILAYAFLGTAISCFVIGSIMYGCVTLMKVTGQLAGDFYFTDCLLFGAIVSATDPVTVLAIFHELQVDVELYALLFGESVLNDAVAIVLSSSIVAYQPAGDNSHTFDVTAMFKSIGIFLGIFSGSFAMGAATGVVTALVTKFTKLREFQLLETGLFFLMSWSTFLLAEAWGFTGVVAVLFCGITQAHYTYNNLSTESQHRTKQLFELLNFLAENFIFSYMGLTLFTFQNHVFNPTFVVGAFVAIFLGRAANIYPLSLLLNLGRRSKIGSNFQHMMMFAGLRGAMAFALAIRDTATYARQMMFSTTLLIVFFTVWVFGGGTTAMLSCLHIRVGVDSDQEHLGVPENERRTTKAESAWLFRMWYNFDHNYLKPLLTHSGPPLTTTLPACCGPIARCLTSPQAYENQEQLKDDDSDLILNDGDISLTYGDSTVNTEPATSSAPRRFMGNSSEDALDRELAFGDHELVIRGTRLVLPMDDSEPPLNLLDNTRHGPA
# Chain of UniProt P62318 (P62318 whole entry, looked up): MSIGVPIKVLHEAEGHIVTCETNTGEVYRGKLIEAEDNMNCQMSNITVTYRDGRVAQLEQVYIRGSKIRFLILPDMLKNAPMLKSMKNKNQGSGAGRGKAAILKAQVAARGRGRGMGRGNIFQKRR
Target,log2 fold change (bafetinib),log2 fold change [1],log2 fold change (nilotinib),log2 fold change [2],log2 fold change (dasatinib),log2 fold change [3],log2 fold change [4],log2 fold change [5],log2 fold change (tipifarnib),log2 fold change (mubritinib),log2 fold change [6],log2 fold change [7],log2 fold change [8],log2 fold change [9],log2 fold change (entinostat),log2 fold change (vorinostat),log2 fold change (citarinostat),log2 fold change (silmitasertib),log2 fold change [10],log2 fold change [11]
SRSF3 (UniProt P84103),0.126,-0.028,0.075,-0.544 (active),0.173,0.082,-0.199,-0.154,0.134,-0.097,-0.05,0.148,0.396,0.064,-0.126,-0.026,-0.105,-0.033,0.194,-0.141
TM9SF2 (UniProt Q99805),-0.056,0.008,0.025,-0.072,-0.013,0.041,0.023,0.036,0.009,-0.006,0.026,0.006,-0.138,-0.022,-0.006,0.006,-0.003,0.002,-0.057,-0.062
SPPL2B (UniProt Q8TCT7),-0.087,0.066,-0.016,-0.006,-0.066,0.009,0.116,-0.118,0.036,-0.008,0.06,0.009,-0.031,-0.016,-0.052,-0.013,0.05,-0.037,0.029,-0.025
SSX2 (UniProt Q16385),-0.098,-0.011,0.003,-0.061,0.014,-0.042,-0.039,0.012,-0.015,-0.048,-0.049,-0.094,-0.02,-0.057,-0.054,-0.022,-0.025,0.011,-0.098,0.033
SMAP2 (UniProt Q8WU79),0.01,-0.025,-0.078,-0.039,-0.135,0.044,-0.022,-0.004,-0.014,0.018,-0.013,0.024,-0.043,-0.069,-0.01,0.002,0.056,0.06,-0.122,-0.028
SPTBN1 (UniProt Q01082),0.064,-0.017,-0.01,-0.145,-0.043,0.054,-0.009,-0.007,-0.045,-0.075,-0.051,-0.04,-0.041,-0.016,0.011,0.026,-0.009,0.127,0.009,-0.007
SNRPD3 (UniProt P62318),0.013,-0.077,0.034,0.077,0.08,0.107,-0.097,-0.06,0.024,0.011,0.034,-0.01,0.025,0.013,-0.059,-0.067,-0.019,0.092,0.271 (active),-0.055
STK38 (UniProt Q15208),0.054,0,-0.105,-0.343 (active),-0.136,0.009,0.035,0.008,-0.079,-0.083,-0.072,-0.077,-0.11,-0.062,0.129,0.016,0.097,0.061,0.004,-0.086
TCOF1 isoform 4 (UniProt Q13428),-0.037,-0.012,-0.022,0.045,0.048,-0.034,-0.046,-0.014,0.022,0.025,0.131,-0.065,-0.014,-0.013,-0.015,-0.026,-0.002,0.002,0.045,-0.112
SLC9A6 isoform 2 (UniProt Q92581),-0.049,0.012,0.039,0.011,0.017,-0.002,-0.019,0.026,0.047,0.033,-0.021,0.016,-0.091,-0.02,-0.017,-0.078,0.025,0.027,-0.021,-0.073
STK4 (UniProt Q13043),-0.053,-0.027,-0.003,0.143,-0.052,-0.016,0.005,0,0.039,-0.028,0.248 (active),-0.031,-0.1,0.006,-0.041,0.011,0.064,-0.015,-0.031,-0.122
SRPRA (UniProt P08240),0.143,0.138,0.066,0.04,-0.105,0.123,0.054,-0.037,-0.141,0.227 (active),-0.03,0.017,-0.049,-0.045,0.02,0.033,0,0.021,0.008,0.015
SMARCE1 (UniProt Q969G3),-0.181,0.041,-0.191,0.16,-0.07,-0.055,-0.056,-0.09,-0.082,-0.274,0.05,0.096,0.218,0.707,0.076,0.088,0,0.211,-0.008,-0.016
SULT1A1 (UniProt P50225),-0.067,0.222,-0.072,-0.065,-0.172,-0.002,0.333 (active),0.353 (active),-0.097,-0.069,-0.049,0.039,-0.179,0.123,0.133,0.063,0.056,-0.038,-0.095,0.032
SUPT16H (UniProt Q9Y5B9),0.006,0.049,0.011,-0.088,-0.269,-0.103,0.073,0.108,-0.088,0.047,-0.017,-0.111,-0.183,-0.158,0.207,0.178,0.198,0.109,-0.227,0.025
